T1: UNK ZnF1-6 (called full-length) (human, UniProt Q9C0B0 30-357)
T1 sequence: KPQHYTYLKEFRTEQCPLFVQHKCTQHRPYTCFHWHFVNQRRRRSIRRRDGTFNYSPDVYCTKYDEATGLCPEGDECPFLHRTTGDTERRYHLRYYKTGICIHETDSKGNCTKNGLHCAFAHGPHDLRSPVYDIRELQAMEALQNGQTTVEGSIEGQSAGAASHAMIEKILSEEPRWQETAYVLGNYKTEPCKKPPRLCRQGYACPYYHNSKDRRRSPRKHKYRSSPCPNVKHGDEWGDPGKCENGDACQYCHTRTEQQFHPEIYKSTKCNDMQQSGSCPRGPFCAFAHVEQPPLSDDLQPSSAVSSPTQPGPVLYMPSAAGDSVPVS

B1: chr3:129431351:129431457:-|3pUTR|ENSG00000129071|unk|total|mutant (ssRNA)
RNA: GGGAGUUCUACAGUCCGACGAUCACUUCAAAAAAGCUUAAUUAAGUACAACCAACCACCUUUCCAGCCACCGAGAUUUUAAUCCGCCCAACCCGAAGCCCCGUGUGUGUGCUUUCUUAAUGUGUGUGCCAAUGGUGGAUCUUUCAACAGAGGAUUGAGCAUCA
B2: chr11:61873518:61873813:-|three_prime_utr|ENSG00000221968|control|control|control (ssRNA)
RNA: GGGAGUUCUACAGUCCGACGAUCCCCUCACAUGUGUAUUCAGCAGCCCUAUGGCCUUGGCUCUGGGCCUGAUGGGACAGGGGUAGAGGGAAGGUGAGCAUAGCACAUUUUCCUAGAGCGAGAAUUGGGGGAAAGCUGUUAUUUCAACAGAGGAUUGAGCAUCA
B3: chr1:225494445:225494546:-|3pUTR|ENSG00000154380|msi1|total|mutant (ssRNA)
RNA: GGGAGUUCUACAGUCCGACGAUCUUGGGUGUUCCCUCUUCUUAUUUUCUCUCUGCCCACCUUGACACAGUAACUUCCUCUUACCGUCAAGAUGAUGAUUAAGUGUUUAAUUUUUAUUCCAUUUUGUUCUGCAACACGUUCAGGCAACAGAGGAUUGAGCAUCA
B4: ENSG00000070961:be:win_5551|3pUTR|ENSG00000070961|bound_else_gene|NA|bound_elsewhere_windowed (ssRNA)
RNA: GGGAGUUCUACAGUCCGACGAUCAAUUGUACAUUUAUUCAUCAGGUAUUUAUAGUGAAUCAUACUGUAAAAAAGAGGUAGCAUGAUAUGCUGGAAAGCAUAUUAGACUAGGAGUCAAGACCUGGUUUCUAGUCUUGGUUUUGCCAACAGAGGAUUGAGCAUCA
B5: chr3:125228010:125228111:-|3pUTR|ENSG00000163848|msi1|FALSE|unique (ssRNA)
RNA: GGGAGUUCUACAGUCCGACGAUCAGUUCUCUUCAUAUUUCAUAACUACAUUUCAAUAAUUCUAAACUUUCUACAUUGAUUUUUAGAUACUUAUUUUUCAAGCUUGGUUUCUCAGCUGAUCAGAUGAAUUUAUUCAACUUCAAUCAACAGAGGAUUGAGCAUCA
B6: chr11:58422334:58423261:-|CDS|ENSG00000172365|control|control|control (ssRNA)
RNA: GGGAGUUCUACAGUCCGACGAUCACACACUAGUGAGGUGAUUCUGGUUUUUAUGUCAAGCUUUAAUAUCUUUUUUGUUCUUCUAGUUAUCUUUAUCUCCUACUUGUUCAUAUUCAUCACCAUCUUGAAGAUGCAUUCAGCUAACAACAGAGGAUUGAGCAUCA
B7: chr6:52791370:52791857:-|three_prime_utr|ENSG00000243955|control|control|control (ssRNA)
RNA: GGGAGUUCUACAGUCCGACGAUCGCUAAUGAACUCUUUCAAAUUAUAUGCUAAUUAAAUAAUACAACUCCUAUUCGCUGACUUAGUUAAAAUUGAUUUGUUUUCAUUAGGAUCUGAUGUGAAUUCAGAUUUCCAAUCUUCUCCCAACAGAGGAUUGAGCAUCA
B8: chr12:64147824:64147925:+|3pUTR|ENSG00000196935|unk|FALSE|unique (ssRNA)
RNA: GGGAGUUCUACAGUCCGACGAUCCAUCUCUGUGGUGUCUUUGUUCCUUUCCUUUCAUUCAUCACUACUUUCUCCUUGACAGCUAGCUUGCAUUAAAUAAUGUGAAACUUUUACCUUUAAAAUAUUUUUUUAUCUCACUUUCAUCAACAGAGGAUUGAGCAUCA
B9: chr3:125228010:125228111:-|3pUTR|ENSG00000163848|msi1|total|mutant (ssRNA)
RNA: B5 RNA with U83C, A84C
B10: chr16:18805221:18805325:-|3pUTR|ENSG00000157106|unk|FALSE|bound_elsewhere (ssRNA)
RNA: GGGAGUUCUACAGUCCGACGAUCAAGAAUUCUAUGUUCUGAAAUGCACACUUUUAGAAUGUUUUUCUUUGAAAACAGGCUAAUAGUUUUUUCUUUUUUUGACAAAGUUUCAGCUCCUCUUUAAAGUUAUUGUGUCAUUUUUCUCAACAGAGGAUUGAGCAUCA
B11: chr20:3933335:3933436:-|3pUTR|ENSG00000101236|msi1|total|mutant (ssRNA)
RNA: GGGAGUUCUACAGUCCGACGAUCUUACAACACCUGCUAUCAAAUCAUCUAAGCUGAAAACAUGAGAUGCGCUUGGAAAGGCCCCGUCAGAAGCCAUUUCCUCUUAUCAUUUCCCUCUCCUAUGCACCAGUAAGGCCCGUCCAGCAACAGAGGAUUGAGCAUCA
B12: chr7:103374401:103374592:-|CDS|ENSG00000170615|control|control|control (ssRNA)
RNA: GGGAGUUCUACAGUCCGACGAUCCCUGCCCUAUGGGAGCUGCUGUUCCACAGCAUUCAUGAUGCAGUUUUAGGCAGCCAACUUAGAGAGGCACUUGCUGAACAGGAAGCCUCGGCUCCCCCUUCCCAGGAGGACUUGGAGCCCCAACAGAGGAUUGAGCAUCA
B13: chr5:97028609:97028710:+|3pUTR|ENSG00000113441|msi1|FALSE|bound_elsewhere (ssRNA)
RNA: GGGAGUUCUACAGUCCGACGAUCUUGCAAAAGCCAAGGUAAAGCCAGGAUCGCUGCCAAGUUGUUUGCACUCUUUGGAGUUCUAGUUAGCUCAGGGCCUGACUGUAUUUUUCAUCCAUCUUUUCUGAAGUGUCUUUGGGCAGUCAACAGAGGAUUGAGCAUCA
B14: chr22:21921976:21922077:-|3pUTR|ENSG00000100034|msi1|FALSE|unique (ssRNA)
RNA: GGGAGUUCUACAGUCCGACGAUCGACUGCAGUGGGCUCGGAUAGGCCCAUUGAGGUUUUUAGAAAAGCAGGAUUUGUUUUGUUAGGGAGGCAUGAUUUUGGUGAGAUCUUUCUGGAAGAGUUUUCCGCCUCUUUGUGAUGCUGCAACAGAGGAUUGAGCAUCA
B15: chr11:64204363:64204470:+|3pUTR|ENSG00000168439|unk|FALSE|unique (ssRNA)
RNA: GGGAGUUCUACAGUCCGACGAUCGCCCUCGAGUUCCAUGUCUCUUUCCCCUGCCCCUAGUUGCUGUCUCGGCUGCUCUCCCAUAGUUGGUUUUUUUUUUAUUUGGGGCAGUGGGCAUGUUAUGGGGAGGGGAGGGGGUUCUUCCAACAGAGGAUUGAGCAUCA
B16: chr1:88684422:88684524:+|5pUTR|ENSG00000065243|unk|FALSE|unique (ssRNA)
RNA: GGGAGUUCUACAGUCCGACGAUCUCGAUGAACCGGACGGAAUAAGCCGCGCCUCCAGCAGGGGCUGCGCCUCCAUGAAUCCCUAGUUGUUUUUUUUUUUUUCUUUCUCUCCCCUCUCCUCACCCCCACCCCGAGCCCCGUCCCCAACAGAGGAUUGAGCAUCA
B17: chr1:228494639:228494729:+|3pUTR|ENSG00000168159|msi1_unk|FALSE|overlapping (ssRNA)
RNA: GGGAGUUCUACAGUCCGACGAUCGCCAUCGUGUCUCAUCUUGCUGUUAUCUCUAGCUCUUUCCCUCCUCCCAUUUCCUUUAGUAGUUGAAUUUUGCAAAGCUUGUAGCAGUAGCUCAGUUGCCUGCAGCAUCCUUGUGUGUAGCAACAGAGGAUUGAGCAUCA
B18: chr14:75134463:75134564:-|3pUTR|ENSG00000170348|msi1|FALSE|unique (ssRNA)
RNA: GGGAGUUCUACAGUCCGACGAUCCUGUUUGGACUAUGUUUUCUUUUCUUCUCCCACUUGCUCAGCAGCUUGGGCUUCCAUUCUAGUUCUUUUACCAAGAUUUUUGUGUGACCAUGUUGACUUCAUUUGGAUUGCCCUCUUUCACAACAGAGGAUUGAGCAUCA
B19: chr11:134247321:134247422:+|3pUTR|ENSG00000151502|unk|FALSE|unique (ssRNA)
RNA: GGGAGUUCUACAGUCCGACGAUCCCUUUUCAGAGCAUGAGGUCAGGCUCUGUAUCCCUCCUUUUCCUAGCUGAUAUUCUAACUAGAAGCAUUUGUCAAUUCCUUUGCCUCCCAACUGACAACACACGUUCAUUUUCCAACCUUCAACAGAGGAUUGAGCAUCA
B20: chr8:100258838:100258944:-|CDS|ENSG00000034677|unk|FALSE|unique (ssRNA)
RNA: GGGAGUUCUACAGUCCGACGAUCAGUGAAUUUGAGGCUCCAUCCCUCAGUGACAGUAUGCCUUCUGUAGCAGAUUCUCACUCUAGUCAUUUUUCUGAAUUUAGUUGUUCUGACCUAGAAAGCAUGAAAACUUCUUGUAGUCAUCAACAGAGGAUUGAGCAUCA
B21: chr1:88684422:88684524:+|5pUTR|ENSG00000065243|unk|total|mutant (ssRNA)
RNA: B16 RNA with U83C, A84C
B22: chr17:58090057:58090109:+|3pUTR|ENSG00000264364|msi1_unk|FALSE|overlapping (ssRNA)
RNA: GGGAGUUCUACAGUCCGACGAUCGGGUAGGAUUAGCUUGAAUCUUUUUUUUCUUUACAUUUUUCUCCUGUCUGCUCCCUGCUUAGCCCUCAGUUUCCUCAUUCCUCUGGAGUUCUCUUAGAGCAGCCCCUGUUGUUAGUUGGCCAACAGAGGAUUGAGCAUCA
B23: chr1:180885099:180885158:+|3pUTR|ENSG00000143324|msi1_unk|FALSE|overlapping (ssRNA)
RNA: GGGAGUUCUACAGUCCGACGAUCAGCUGAAGCUAUGCCUUAUUAUGCAUCCACAUGUAUGGUCCCUGUAGCGUGACCUUUACUAGCUCUGAAUCAGAAGACAGAGCUAUUUCAGAGGCUCUGUGUGCCCUCACUAGAUAGUUUCAACAGAGGAUUGAGCAUCA
B24: chr16:87831719:87831834:-|3pUTR|ENSG00000103257|msi1_unk|total|mutant (ssRNA)
RNA: GGGAGUUCUACAGUCCGACGAUCCCUGCGUUUGGAGGCCCCUGGGCUCUCACCCAGUCCCCACCCGCCUGCAGAGAGGGAACCCGGGCACCCCUUGUUUCUGUUGUUCCCGUGAAUUUUUUUCGCUAUGGGAGGCAGCCGAGGCAACAGAGGAUUGAGCAUCA

Numbering of substitutions follows the chain as printed. In all, about 5,800 sequences were measured (“enrichment r”: median about 0.68, highest 2% from about 11 on). Only a selection was taken, and the highest values are over-represented in it overall.

The target in the assay is T1, UNK ZnF1-6 (called full-length). The experiment in a line: nsRBNS (natural sequence RNA bind-n-seq); RBNS binding buffer (assumed for nsRBNS): 25 mM Tris pH 7.5, 150 mM KCl, 3 mM MgCl2, 0.01% Triton X-100, 500 ug/ml BSA, 20 U/ml SUPERase-In, 4 C; UNK is unkempt and MSI1 is Musashi-1; names of the RNAs are library labels; protein concentration not given here; high values mean tight binding.
B1 displayed a binding signal of 0.636 enrichment R.
With B2 the figure was 1.12 enrichment R; with B3, 0.642 enrichment R.
B4 gave a binding signal of 0.3 enrichment R.
As for B5, the binding signal came out at 3.33 enrichment R.
As to B6, the binding signal came out at 12.5 enrichment R.
Consider B7, for which the binding signal is 6.55 enrichment R.
On to B8, for which the binding signal came out at 10.6 enrichment R.
B9 yielded a binding signal of 15.6 enrichment R.
The molecule B10 had a binding signal of 0.773 enrichment R.
Molecule B11 returned a binding signal of 0.525 enrichment R.
As for B12, the figure is 0.733 enrichment R.
As for B13, the figure is 0.475 enrichment R.
Molecule B14 registered a binding signal of 0.813 enrichment R.
For the molecule B15, the binding signal stood at 20.5 enrichment R.
B16 displayed a binding signal of 39 enrichment R.
With B17 the figure was 14.7 enrichment R.
Turning to B18, the binding signal was 0.995 enrichment R.
Molecule B19 had a binding signal of 2.72 enrichment R.
The molecule B20 registered a binding signal of 13.2 enrichment R.
B21 had a binding signal of 3.43 enrichment R.
For B22, the binding signal was determined as 4.34 enrichment R.
With B23, the binding signal is 2.64 enrichment R.
With B24 the figure was 0.698 enrichment R.

Values taken from publication PMC12136788.
